Each structure is given as a SMILES string. Several values for one entry are separate records, joined by “and”; a condition that tells them apart may be missing. Identical values can stand only once. Records with an inconclusive call do not appear. Activity calls are given as the source filed them. The call rests on the fitted dose curve.

From PubChem BioAssay (NCATS) come the findings set out here.
Potency means the concentration at half of the fitted maximal effect.

The nature of the experiment: Primary qHTS to identify inhibitors of SARS-CoV-2 cell entry (AID 1645846). Further: nearly all actives have a fitted effect of over 45% in size. As to conditions: SARS-CoV-2 pseudovirus cell entry assay, luminescence; activity change, negative = inhibition: at 57.1 µM (top of the series) unless noted; series mostly up to 57.1 µM. In outline:
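HEK293 cells stably expressing human ACE2, pre-treated 1 h with compound, then infected with MLV particles pseudotyped with Wuhan-Hu-1 spike (C-terminal 19-aa truncation). Luciferase luminescence after 48 h at 37 °C, normalised to spike PP and bald PP.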
For orientation: Quantitative high-throughput screening tests each substance at several concentrations.
As for `C/C(=C1\CCOC(=O)S1)N(C=O)Cc1cnc(C)nc1N`, the result was inactive. Same read-out and setting: the same measure for `Clc1ccccc1CN1CCc2sccc2C1`: “inactive”; for `CC(=O)OCC(=O)[C@@]1(O)[C@H](C)C[C@H]2[C@@H]3C=C(C)C4=Cc5c(cnn5-c5ccccc5)C[C@]4(C)[C@@H]3[C@@H](O)C[C@@]21C`: “inactive”. In the case of `CCCS(=O)(=O)Nc1ccc(F)c(C(=O)c2c[nH]c3ncc(-c4ccc(Cl)cc4)cc23)c1F`, the activity change, negative = inhibition is -8.78%. Same read-out and setting: the same measure for `CS(=O)(=O)Nc1ccc([N+](=O)[O-])cc1Oc1ccccc1`: -13.1% and -8.45%. As to `O=C1C(Cl)=C(NCCN2CCOCC2)C(=O)c2ncccc21`, the Potency was 11.2 µM (active). Take `CCOc1cc2ncc(C#N)c(Nc3ccc(OCc4ccccn4)c(Cl)c3)c2cc1NC(=O)/C=C/CN(C)C`: the Potency is 8.91 µM (active) and 2.51 µM (active). Take `CNCc1ccc(-c2[nH]c3cc(F)cc4c3c2CCNC4=O)cc1`: the activity change, negative = inhibition is -28.3%.
